According to the supplement of paper PMC11732987, “Enantioselective OTUD7B fragment discovery through chemoproteomics screening and high-throughput optimisation” (Communications Chemistry, 2025):
A number with no mark means an inactive call.

Legend:
Assay in all cases: log2 ratio of Biotin-Ahx-Ub-VS probe labelling (fragment/DMSO); higher = less target engagement (more negative = stronger competition), active = hit call of the paper (q ≤ 0.05, log2 ratio ≤ -1)
Details in all cases: compound concentration: 200 uM; treatment time: 3 h
USP19 = target: T1, USP19 (UniProt O94966)
T1 sequence (whole entry): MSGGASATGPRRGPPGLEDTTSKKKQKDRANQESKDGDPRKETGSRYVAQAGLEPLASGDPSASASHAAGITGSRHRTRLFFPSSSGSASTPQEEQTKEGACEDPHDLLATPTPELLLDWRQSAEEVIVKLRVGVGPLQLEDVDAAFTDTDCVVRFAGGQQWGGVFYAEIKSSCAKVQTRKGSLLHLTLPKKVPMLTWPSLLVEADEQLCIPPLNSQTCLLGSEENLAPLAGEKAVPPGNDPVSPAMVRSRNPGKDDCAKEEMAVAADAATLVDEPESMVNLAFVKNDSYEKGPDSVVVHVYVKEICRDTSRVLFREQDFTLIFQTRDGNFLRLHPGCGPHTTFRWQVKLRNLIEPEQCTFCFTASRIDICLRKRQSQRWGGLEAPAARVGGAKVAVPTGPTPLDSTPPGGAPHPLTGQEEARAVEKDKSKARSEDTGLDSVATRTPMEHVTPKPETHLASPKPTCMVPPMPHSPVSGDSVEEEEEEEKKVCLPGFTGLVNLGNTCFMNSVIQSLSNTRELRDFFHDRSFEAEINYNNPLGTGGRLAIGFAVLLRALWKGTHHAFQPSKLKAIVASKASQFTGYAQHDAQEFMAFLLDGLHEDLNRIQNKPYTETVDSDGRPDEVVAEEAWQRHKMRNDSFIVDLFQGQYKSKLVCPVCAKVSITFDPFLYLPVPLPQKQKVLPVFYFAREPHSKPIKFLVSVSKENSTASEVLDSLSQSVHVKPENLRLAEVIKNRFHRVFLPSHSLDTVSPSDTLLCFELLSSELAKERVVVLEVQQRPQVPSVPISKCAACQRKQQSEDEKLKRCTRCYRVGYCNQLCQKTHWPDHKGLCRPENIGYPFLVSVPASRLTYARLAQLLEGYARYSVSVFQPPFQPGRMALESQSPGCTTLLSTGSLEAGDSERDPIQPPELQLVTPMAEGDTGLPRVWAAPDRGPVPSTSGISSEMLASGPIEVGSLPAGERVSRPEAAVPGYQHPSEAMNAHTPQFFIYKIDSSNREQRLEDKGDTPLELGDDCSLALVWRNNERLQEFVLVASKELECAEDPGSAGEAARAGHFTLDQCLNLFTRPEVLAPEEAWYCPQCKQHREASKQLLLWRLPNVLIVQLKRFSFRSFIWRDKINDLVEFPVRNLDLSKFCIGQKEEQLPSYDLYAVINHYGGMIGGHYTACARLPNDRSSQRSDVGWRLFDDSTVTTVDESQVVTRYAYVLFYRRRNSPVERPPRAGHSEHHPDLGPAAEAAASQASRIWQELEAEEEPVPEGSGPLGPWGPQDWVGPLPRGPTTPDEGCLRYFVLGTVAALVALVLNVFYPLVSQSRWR
Method in brief: (§1)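 Each value is an average log2 ratio of fragment to vehicle, tested by unpaired t-test. The underlying Spectronaut label-free quantities were global-median-normalised, and only proteins with ≥2 unique peptides were included. Triplicate HEK293T lysate samples (495 µg) were exposed to fragment at 200 µM or vehicle for 3 h, then to Biotin-Ahx-Ub-VS at 0.5 µM final for 1 h, before NeutrAvidin enrichment of labelled DUBs, LysC and trypsin digestion, and diaPASEF LC-MS/MS.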

USP22 = target: T2, USP22 (UniProt Q9UPT9)
T2 sequence (whole entry): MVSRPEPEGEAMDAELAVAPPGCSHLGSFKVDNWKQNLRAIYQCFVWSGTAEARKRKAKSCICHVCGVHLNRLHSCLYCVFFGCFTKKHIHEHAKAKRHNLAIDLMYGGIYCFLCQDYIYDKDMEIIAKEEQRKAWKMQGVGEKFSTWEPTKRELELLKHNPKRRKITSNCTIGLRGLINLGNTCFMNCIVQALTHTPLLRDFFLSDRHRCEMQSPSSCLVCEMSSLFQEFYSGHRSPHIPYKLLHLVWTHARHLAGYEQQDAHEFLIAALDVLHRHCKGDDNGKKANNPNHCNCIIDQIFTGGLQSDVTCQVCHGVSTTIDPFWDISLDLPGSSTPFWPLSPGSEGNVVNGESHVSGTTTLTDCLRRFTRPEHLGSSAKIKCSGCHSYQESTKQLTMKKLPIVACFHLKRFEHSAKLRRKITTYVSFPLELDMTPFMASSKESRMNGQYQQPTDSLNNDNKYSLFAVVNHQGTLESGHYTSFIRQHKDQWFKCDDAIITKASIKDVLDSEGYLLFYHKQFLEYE
Method in brief: as §1

USP24 = USP24 (UniProt Q9UPU5)
Sequence of USP24 (Q9UPU5 whole entry): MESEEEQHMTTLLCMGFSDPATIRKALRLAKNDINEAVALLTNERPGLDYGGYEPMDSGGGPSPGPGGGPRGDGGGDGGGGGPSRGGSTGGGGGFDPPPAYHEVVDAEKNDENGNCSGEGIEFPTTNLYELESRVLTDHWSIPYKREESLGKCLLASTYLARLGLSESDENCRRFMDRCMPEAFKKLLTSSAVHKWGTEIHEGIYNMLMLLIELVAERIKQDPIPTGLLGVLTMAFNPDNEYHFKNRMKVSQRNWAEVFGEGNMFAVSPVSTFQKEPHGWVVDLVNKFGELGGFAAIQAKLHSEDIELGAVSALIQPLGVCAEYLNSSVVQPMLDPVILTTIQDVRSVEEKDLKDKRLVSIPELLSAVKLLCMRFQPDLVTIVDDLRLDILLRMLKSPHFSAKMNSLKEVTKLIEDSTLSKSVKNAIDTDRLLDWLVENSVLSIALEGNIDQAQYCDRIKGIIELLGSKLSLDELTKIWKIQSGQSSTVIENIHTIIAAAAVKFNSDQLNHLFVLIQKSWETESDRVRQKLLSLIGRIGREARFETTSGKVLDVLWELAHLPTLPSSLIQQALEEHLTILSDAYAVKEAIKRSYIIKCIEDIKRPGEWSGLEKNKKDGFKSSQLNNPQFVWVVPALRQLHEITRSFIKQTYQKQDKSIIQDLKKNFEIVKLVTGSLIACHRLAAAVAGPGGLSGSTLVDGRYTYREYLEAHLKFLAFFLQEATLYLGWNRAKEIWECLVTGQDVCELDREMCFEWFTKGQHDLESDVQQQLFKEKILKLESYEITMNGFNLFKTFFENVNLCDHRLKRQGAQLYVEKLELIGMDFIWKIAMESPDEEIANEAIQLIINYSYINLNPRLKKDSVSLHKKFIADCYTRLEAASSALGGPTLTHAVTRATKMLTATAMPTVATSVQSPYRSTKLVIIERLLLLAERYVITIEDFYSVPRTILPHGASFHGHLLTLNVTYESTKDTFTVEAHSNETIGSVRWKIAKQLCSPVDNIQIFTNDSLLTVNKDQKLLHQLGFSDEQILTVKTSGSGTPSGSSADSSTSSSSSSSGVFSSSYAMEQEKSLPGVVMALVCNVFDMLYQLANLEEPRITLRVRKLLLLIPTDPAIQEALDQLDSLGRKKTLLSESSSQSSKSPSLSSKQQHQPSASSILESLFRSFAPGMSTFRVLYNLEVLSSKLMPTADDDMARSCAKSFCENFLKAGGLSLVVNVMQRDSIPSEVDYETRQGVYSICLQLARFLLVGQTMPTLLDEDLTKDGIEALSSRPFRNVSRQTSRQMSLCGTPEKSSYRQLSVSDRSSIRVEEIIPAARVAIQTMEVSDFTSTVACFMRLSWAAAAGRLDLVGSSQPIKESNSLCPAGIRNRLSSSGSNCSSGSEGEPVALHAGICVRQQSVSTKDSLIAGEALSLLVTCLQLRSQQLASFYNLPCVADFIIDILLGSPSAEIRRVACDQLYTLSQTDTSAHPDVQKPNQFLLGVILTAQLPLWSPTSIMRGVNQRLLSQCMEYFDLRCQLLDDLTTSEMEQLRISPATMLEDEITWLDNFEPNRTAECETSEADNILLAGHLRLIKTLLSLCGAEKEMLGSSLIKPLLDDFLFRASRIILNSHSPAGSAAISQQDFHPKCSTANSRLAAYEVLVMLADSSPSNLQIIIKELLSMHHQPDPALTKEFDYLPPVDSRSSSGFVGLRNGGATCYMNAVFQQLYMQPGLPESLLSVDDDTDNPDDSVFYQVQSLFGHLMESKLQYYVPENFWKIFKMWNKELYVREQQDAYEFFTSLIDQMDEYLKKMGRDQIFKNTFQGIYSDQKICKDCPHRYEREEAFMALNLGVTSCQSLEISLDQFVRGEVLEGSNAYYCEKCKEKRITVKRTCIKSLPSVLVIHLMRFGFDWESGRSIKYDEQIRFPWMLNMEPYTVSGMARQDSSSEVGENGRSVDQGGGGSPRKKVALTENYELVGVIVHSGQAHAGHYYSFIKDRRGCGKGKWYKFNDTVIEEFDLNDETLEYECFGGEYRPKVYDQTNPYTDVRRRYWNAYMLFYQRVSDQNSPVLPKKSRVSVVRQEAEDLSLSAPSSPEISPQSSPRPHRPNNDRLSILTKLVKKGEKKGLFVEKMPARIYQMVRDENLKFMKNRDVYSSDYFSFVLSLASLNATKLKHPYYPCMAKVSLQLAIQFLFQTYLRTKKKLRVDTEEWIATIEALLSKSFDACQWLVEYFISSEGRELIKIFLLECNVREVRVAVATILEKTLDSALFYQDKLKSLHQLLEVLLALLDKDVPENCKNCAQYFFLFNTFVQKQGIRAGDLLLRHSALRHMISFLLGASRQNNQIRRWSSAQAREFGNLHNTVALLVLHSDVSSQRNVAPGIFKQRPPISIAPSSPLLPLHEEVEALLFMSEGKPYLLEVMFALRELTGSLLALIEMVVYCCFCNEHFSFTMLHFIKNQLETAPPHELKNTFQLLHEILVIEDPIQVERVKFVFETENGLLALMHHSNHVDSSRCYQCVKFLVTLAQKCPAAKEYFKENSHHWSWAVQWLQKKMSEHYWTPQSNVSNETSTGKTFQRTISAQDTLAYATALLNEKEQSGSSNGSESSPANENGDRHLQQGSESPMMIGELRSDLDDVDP
Method in brief: as §1

USP25 = target: T3, USP25 (UniProt Q9UHP3)
T3 sequence (whole entry): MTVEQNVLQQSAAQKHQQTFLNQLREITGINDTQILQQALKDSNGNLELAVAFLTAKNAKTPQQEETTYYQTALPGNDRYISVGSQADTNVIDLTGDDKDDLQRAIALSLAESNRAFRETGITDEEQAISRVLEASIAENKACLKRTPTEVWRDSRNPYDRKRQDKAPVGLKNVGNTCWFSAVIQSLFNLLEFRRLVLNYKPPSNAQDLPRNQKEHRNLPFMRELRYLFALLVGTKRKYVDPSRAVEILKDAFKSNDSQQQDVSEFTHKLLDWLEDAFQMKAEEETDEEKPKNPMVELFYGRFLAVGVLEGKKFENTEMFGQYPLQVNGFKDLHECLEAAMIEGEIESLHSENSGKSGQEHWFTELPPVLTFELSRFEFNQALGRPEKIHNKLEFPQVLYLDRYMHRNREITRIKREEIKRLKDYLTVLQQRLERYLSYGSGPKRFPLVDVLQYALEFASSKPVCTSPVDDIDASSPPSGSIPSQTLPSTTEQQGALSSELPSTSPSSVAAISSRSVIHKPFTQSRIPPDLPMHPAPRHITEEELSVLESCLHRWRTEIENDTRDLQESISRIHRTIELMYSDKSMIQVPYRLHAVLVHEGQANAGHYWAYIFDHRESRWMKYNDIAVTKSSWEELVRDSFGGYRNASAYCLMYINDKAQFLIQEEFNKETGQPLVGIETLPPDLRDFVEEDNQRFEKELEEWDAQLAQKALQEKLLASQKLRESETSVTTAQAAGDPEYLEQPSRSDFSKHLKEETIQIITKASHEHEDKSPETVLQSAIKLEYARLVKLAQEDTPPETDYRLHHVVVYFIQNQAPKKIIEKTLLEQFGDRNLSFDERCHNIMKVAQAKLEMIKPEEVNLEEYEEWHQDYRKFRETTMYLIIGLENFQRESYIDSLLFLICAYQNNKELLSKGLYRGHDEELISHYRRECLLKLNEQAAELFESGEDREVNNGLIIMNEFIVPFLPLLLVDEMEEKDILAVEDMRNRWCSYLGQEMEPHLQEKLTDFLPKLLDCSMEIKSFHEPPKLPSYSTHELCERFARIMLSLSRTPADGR
Method in brief: as §1

USP28 = target: T4, USP28 (UniProt Q96RU2)
T4 sequence (whole entry): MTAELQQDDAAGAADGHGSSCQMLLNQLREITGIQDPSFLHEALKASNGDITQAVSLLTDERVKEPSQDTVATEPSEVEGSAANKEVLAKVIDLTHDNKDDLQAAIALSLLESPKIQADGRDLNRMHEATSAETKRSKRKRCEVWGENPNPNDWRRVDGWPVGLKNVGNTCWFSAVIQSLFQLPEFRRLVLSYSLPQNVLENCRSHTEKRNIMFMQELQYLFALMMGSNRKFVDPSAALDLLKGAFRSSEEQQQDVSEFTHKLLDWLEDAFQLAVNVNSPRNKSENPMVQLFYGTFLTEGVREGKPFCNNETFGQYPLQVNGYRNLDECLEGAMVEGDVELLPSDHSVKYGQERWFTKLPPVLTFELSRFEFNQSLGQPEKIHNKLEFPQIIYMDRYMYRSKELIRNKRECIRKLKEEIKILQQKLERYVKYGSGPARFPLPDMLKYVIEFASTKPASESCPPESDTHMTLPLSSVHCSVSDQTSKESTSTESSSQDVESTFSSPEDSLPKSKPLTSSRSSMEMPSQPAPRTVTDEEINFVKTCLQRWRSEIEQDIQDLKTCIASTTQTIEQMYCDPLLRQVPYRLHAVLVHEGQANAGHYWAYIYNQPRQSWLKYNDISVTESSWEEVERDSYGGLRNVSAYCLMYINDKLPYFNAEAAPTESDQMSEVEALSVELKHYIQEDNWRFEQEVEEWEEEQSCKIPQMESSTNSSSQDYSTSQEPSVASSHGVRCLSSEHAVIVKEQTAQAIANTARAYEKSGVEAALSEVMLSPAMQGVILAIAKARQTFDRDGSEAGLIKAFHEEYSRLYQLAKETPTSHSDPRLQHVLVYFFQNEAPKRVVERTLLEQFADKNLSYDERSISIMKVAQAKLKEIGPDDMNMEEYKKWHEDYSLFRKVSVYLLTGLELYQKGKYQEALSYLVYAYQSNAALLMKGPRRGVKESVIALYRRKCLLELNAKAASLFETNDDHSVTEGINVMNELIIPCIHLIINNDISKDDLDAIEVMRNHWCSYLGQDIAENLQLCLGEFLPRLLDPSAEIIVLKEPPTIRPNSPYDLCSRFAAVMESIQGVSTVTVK
Method in brief: as §1

Cn1cc(CN(Cc2ccc(Cl)cc2)C(=O)CCl)cn1
log2 ratio of Biotin-Ahx-Ub-VS probe labelling (USP19): -0.653
log2 ratio of Biotin-Ahx-Ub-VS probe labelling (USP22): 0.0724
log2 ratio of Biotin-Ahx-Ub-VS probe labelling (USP24): -1.49 (active)
log2 ratio of Biotin-Ahx-Ub-VS probe labelling (USP25): -0.161
log2 ratio of Biotin-Ahx-Ub-VS probe labelling (USP28): -0.648
